Measurements: PubChem BioAssay (EPA / NIEHS)
Calls of active or inactive are those of the source. Rule for the calls: active = hit-call score of the fitted dose curve at least 0.9, where 1 is the maximum; inactive = score below 0.9.

Tests used:
Settings in all cases: mRNA level, 48 h; actives raise or lower the signal
[1] = read-out: Cytochrome P450 (CYP1A2), CYP1A2 (gene 1544); experiment: LTEA_HepaRG_CYP1A2: Life Technologies and Expression Analysis (LTEA) Assay for Cytochrome P450 (CYP1A2) using HepaRG (AID 2283479)
Outline: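 Assesses CYP1A2 mRNA in human HepaRG liver cells after 48 h chemical exposure at up to 100 uM. Values come from qRT-PCR with bidirectional curve fitting relative to DMSO.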

[2] = read-out: cysteine-aspartic acid protease (CASP8), CASP8 (gene 841); experiment: LTEA_HepaRG_CASP8: Life Technologies and Expression Analysis (LTEA) Assay for cysteine-aspartic acid protease (CASP8) using HepaRG (AID 2283480)
Outline: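 HepaRG, 48 h exposure, duplicate wells; 8 conc, half-log from 100 uM, 0.5% DMSO. Serum-free induction medium. CASP8 mRNA by TaqMan qRT-PCR, norm. ACTB/GAPDH/POLR2A; gain/loss fitted vs DMSO.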

[3] = read-out: Cytochrome P450 (CYP2B6), CYP2B6 (gene 1555); experiment: LTEA_HepaRG_CYP2B6: Life Technologies and Expression Analysis (LTEA) Assay for Cytochrome P450 (CYP2B6) using HepaRG (AID 2283481)
Outline: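 Using 48 h treatment of HepaRG cells in serum-free induction medium, concentrations spanned half-log steps from 100 uM in 0.5% DMSO vehicle. CYP2B6 mRNA induction or loss is scored by qRT-PCR against DMSO.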

[4] = read-out: Cytochrome P450 2C19 (Homo sapiens) (UniProt P33261); experiment: LTEA_HepaRG_CYP2C19: Life Technologies and Expression Analysis (LTEA) Assay for CYP2C19 using HepaRG (AID 2283482)
Outline: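 Human HepaRG liver cells received test chemicals for 48 h (highest 100 uM, half-log dilutions in 0.5% DMSO). CYP2C19 mRNA induction or loss is read by multiplexed qRT-PCR and fitted in both directions versus vehicle.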

CYP2C8 (gene 1558) = experiment: LTEA_HepaRG_CYP2C8: Life Technologies and Expression Analysis (LTEA) Assay for CYP2C8 using HepaRG (AID 2283483)
Outline: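 CYP2C8 mRNA induction or loss, by qRT-PCR normalized to ACTB/GAPDH/POLR2A, is read in HepaRG cells after 48 h treatment. Concentrations run from 100 uM down in half-log dilutions, with 0.5% DMSO as vehicle and baseline.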

CYP2C9 (gene 1559) = experiment: LTEA_HepaRG_CYP2C9: Life Technologies and Expression Analysis (LTEA) Assay for CYP2C9 using HepaRG (AID 2283484)
Outline: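 Cells plated 48 h, switched to serum-free induction medium, then treated in duplicate for 48 h at eight concentrations (max 100 uM, 0.5% DMSO). RNA then analysed by qRT-PCR for CYP2C9; curves fitted in both directions relative to DMSO.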

CYP2E1 (gene 1571) = experiment: LTEA_HepaRG_CYP2E1: Life Technologies and Expression Analysis (LTEA) Assay for CYP2E1 using HepaRG (AID 2283485)
Outline: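 Human liver line HepaRG, plated 48 h, then serum-free induction medium + chemical x 48 h; 8-pt CRC from 100 uM, half-log, 0.5% DMSO, n=2. Readout: CYP2E1 mRNA qRT-PCR vs ACTB/GAPDH/POLR2A; bidirectional fit vs DMSO.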

CYP4A11 (gene 1579) = experiment: LTEA_HepaRG_CYP4A11: Life Technologies and Expression Analysis (LTEA) Assay for CYP4A11 using HepaRG (AID 2283486)
Outline: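 Readout is CYP4A11 mRNA induction or suppression (qRT-PCR, ACTB/GAPDH/POLR2A normalization) in human HepaRG cells after 48 h chemical treatment, concentrations to 100 uM in 0.5% DMSO, fitted bidirectionally against vehicle.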

[5] = read-out: Cytochrome P450 3A4 (Homo sapiens) (UniProt P08684); experiment: LTEA_HepaRG_CYP3A4: Life Technologies and Expression Analysis (LTEA) Assay for CYP3A4 using HepaRG (AID 2283487)
Outline: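 CYP3A4 transcript measured by TaqMan qRT-PCR and normalized to three housekeeping genes after 48 h chemical exposure of human HepaRG cells. Top concentration 100 uM, half-log steps, 0.5% DMSO vehicle; gain or loss fitted against DMSO baseline.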

[6] = read-out: Pro-epidermal growth factor (Homo sapiens) (UniProt P01133); experiment: LTEA_HepaRG_EGF: Life Technologies and Expression Analysis (LTEA) Assay for Epidermal growth factor (EGF) using HepaRG (AID 2283489)
Outline: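 EGF expression changes in human HepaRG cells are scored by bidirectional fitting relative to 0.5% DMSO controls. Chemicals are tested at eight half-log concentrations up to 100 uM for 48 h in serum-free induction medium.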

[7] = read-out: Early growth response protein 1 (EGR1) transcription factor, EGR1 (gene 1958); experiment: LTEA_HepaRG_EGR1: Life Technologies and Expression Analysis (LTEA) Assay for Early growth response protein 1 (EGR1) transcription factor using HepaRG (AID 2283490)
Outline: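 Read-out is EGR1 mRNA level by qRT-PCR, normalized to three housekeeping genes and analysed for gain or loss of signal against 0.5% DMSO. Source cells: human HepaRG, treated 48 h at up to 100 uM in half-log dilutions.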

[8] = read-out: Ezrin (EZR), EZR (gene 7430); experiment: LTEA_HepaRG_EZR: Life Technologies and Expression Analysis (LTEA) Assay for Ezrin (EZR) using HepaRG (AID 2283491)
Outline: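 HepaRG, 48 h chemical exposure, 8-pt half-log series from 100 uM, 0.5% DMSO vehicle, duplicates. Read-out: EZR mRNA by TaqMan qRT-PCR (Fluidigm array), housekeeping-normalized; bidirectional curve fit vs DMSO baseline.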

CYP3A5 (gene 1577) = experiment: LTEA_HepaRG_CYP3A5: Life Technologies and Expression Analysis (LTEA) Assay for CYP3A5 using HepaRG (AID 2283493)
Outline: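 HepaRG plated 48 h, switched to serum-free induction medium, chemicals added 48 h (max 100 uM, half-log, 0.5% DMSO). RNA isolated; CYP3A5 by TaqMan qRT-PCR. Gain/loss vs DMSO.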

[9] = read-out: Fatty Acid-Binding Protein 1 (FABP1), FABP1 (gene 2168); experiment: LTEA_HepaRG_FABP1: Life Technologies and Expression Analysis (LTEA) Assay for Fatty Acid-Binding Protein 1 (FABP1) using HepaRG (AID 2283494)
Outline: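 HepaRG, 48 h post-plating switched to serum-free induction medium, then dosed 48 h (duplicate, 8 pts, ≤100 uM, 0.5% DMSO). RNA → Fluidigm TaqMan qRT-PCR, FABP1 normed to ACTB/GAPDH/POLR2A. Bidirectional curve fit vs DMSO.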

[10] = read-out: Cytochrome P450 4A22 (Homo sapiens) (UniProt Q5TCH4); experiment: LTEA_HepaRG_CYP4A22: Life Technologies and Expression Analysis (LTEA) Assay for Cytochrome P450 4A22 (CYP4A22) using HepaRG (AID 2283495)
Outline: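 Cryopreserved HepaRG cells, plated and cultured 48 h, then switched to serum-free induction medium and treated 48 h (duplicates, up to 100 uM, half-log steps, 0.5% DMSO). Expression change of CYP4A22 was fitted bidirectionally against vehicle.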

[11] = read-out: Cytochrome P450 7A1 (Homo sapiens) (UniProt P22680); experiment: LTEA_HepaRG_CYP7A1: Life Technologies and Expression Analysis (LTEA) Assay for Cytochrome P450 7A1 (CYP7A1) using HepaRG (AID 2283496)
Outline: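 HepaRG cells plated 48 h, then switched to serum-free induction medium and exposed in duplicate for 48 h to 8-point half-log series from 100 uM in 0.5% DMSO. CYP7A1 mRNA by qRT-PCR (TaqMan), normalized to ACTB/GAPDH/POLR2A; bidirectional fit versus DMSO.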

Measured: AC50

Sequence of Cytochrome P450 2C19 (Homo sapiens) (P33261 whole entry, looked up): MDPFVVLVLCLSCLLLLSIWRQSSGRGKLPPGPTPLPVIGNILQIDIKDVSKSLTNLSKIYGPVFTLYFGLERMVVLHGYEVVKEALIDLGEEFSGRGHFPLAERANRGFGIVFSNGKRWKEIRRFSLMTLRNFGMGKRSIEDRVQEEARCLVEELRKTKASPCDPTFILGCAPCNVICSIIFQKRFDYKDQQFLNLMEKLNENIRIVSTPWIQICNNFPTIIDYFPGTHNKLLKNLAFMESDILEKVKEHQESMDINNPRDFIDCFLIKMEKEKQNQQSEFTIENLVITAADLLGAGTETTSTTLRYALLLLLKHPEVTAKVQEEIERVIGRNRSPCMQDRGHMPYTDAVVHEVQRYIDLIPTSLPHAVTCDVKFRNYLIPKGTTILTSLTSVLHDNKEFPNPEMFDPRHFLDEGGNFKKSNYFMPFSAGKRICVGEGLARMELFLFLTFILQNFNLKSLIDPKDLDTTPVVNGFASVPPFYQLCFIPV
Sequence of Cytochrome P450 3A4 (Homo sapiens) (P08684 whole entry, looked up): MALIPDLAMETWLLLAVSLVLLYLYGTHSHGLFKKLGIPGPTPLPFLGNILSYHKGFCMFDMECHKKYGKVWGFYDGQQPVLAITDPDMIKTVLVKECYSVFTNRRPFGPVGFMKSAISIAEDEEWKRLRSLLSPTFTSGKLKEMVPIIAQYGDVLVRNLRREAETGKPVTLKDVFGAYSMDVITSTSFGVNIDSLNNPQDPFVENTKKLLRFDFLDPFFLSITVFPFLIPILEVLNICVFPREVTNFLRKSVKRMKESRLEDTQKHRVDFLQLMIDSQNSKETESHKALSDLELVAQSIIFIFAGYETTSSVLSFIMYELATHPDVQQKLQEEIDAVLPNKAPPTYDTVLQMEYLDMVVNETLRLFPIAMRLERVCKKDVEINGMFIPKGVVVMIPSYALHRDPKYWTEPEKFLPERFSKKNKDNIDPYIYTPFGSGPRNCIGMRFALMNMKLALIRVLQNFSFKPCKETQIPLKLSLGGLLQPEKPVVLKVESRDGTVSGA

CCOC(=O)CC(O)(CC(=O)OCC)C(=O)OCC
inactive: all assays above

CN1CCN(c2ccccc2/C=C2\SCCN(c3ccc(Cl)c(Cl)c3)C2=O)CC1
active: [1] 4.69 µM | [2] 93.4 µM | [3] 50 µM | CYP2E1 (gene 1571) 12.8 µM | CYP4A11 (gene 1579) 17.4 µM | [7] 83 µM | [8] 50 µM | [9] 50 µM | [10] 15.8 µM | [11] 93.9 µM
inactive: [4] | CYP2C8 (gene 1558) | CYP2C9 (gene 1559) | [5] | [6] | CYP3A5 (gene 1577)

C[C@@H]1C[C@H]2[C@@H]3CCC4=CC(=O)C=C[C@]4(C)[C@@]3(F)[C@@H](O)C[C@]2(C)[C@@]1(O)C(=O)COP(=O)(O)O
active: CYP2E1 (gene 1571) 25 µM | [5] 9.66 µM
not listed: [10]
inactive: all other assays above
